From PubChem
The list is not random: actives were taken first. Their share in the collection is about 2.5%.
GAA850 FXN act – increases GAA850 frataxin promoter reporter activity; HEK293 lucGAA850 FXN promoter luciferase reporter, 24 h; percent of 10 µM SAHA response; activation, % at 6 µM; hit rate 0.56% among 360,000;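 active means activation above the average of all compounds screened plus 3 SD, cutoff fixed separately per campaign, cut at about 7.5% in these data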;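 further: 0% = DMSO wells and 100% = 10 µM SAHA wells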
F508del corr – correctors of CFTR F508del function in bronchial epithelial cells; CFBE cells, YFP halide quenching; stimulated with forskolin plus potentiator P3; % fluorescence drop versus neutral controls; activity (quench increase), % at 7.58 µM; hit rate 0.36% among 350,000;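 active means mean added fluorescence quench of at least 8% versus neutral control, with both replicates also reaching 8%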;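 further: cells transiently co-express mutant CFTR-F508del with the halide-sensitive YFP; corrector assay measuring rescue of mutant channel to the surface after 24 h compound exposure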
PAX8 inh HTS – PAX8 transcriptional activity inhibition; AID 652154; RMG-I TPO-luciferase reporter, SteadyGlo, 24 h; inhibition, % at 12.6 µM; hit rate 1.2% among 360,000;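 active means mean replicate inhibition at least 60% with every replicate also reaching 60%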;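 further: luciferase light reporting Pax8 driven TPO promoter activity; plate controls were median of neutral control wells for no effect and mitoxantrone controls for full effect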
EWS-Fli block – EWS/Fli transcriptional activity inhibition; A673 NR0B1-luciferase reporter, viability-normalised; inhibition, % at 12.6 µM; hit rate 0.67% among 350,000;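 active means mean inhibition of at least 50% after viability correction, with every replicate also passing that limit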;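 further: firefly luciferase signal divided by Alamar Blue viability fluorescence both relative to DMSO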
Env fusion inh – inhibitors of HIV Env-mediated cell fusion; hit rate 1.1% among 360,000; inhibition, % at 12.3 µM; AID 651610; HeLa-JRFL Env/CEM21 cell fusion, luciferase;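 active means mean replicate inhibition score of at least 50 and every replicate individually at or above 50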;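 further: 0% = plate neutral controls and 100% = maraviroc near 300 nM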
The depositor's hits bear a star; ? = inconclusive; . = no result given; [ ] = remark or other dose.

SMILES	GAA850 FXN act	F508del corr	PAX8 inh HTS	EWS-Fli block	Env fusion inh
CN1C(=O)c2cc(NC(=O)C3CCOCC3)ccc2OC[C@H]2O[C@@H](CC(=O)NCC3CC3)CC[C@@H]21	.	1	-13	-5	-23[16.7 µM]
CC(C)C[C@H](NC(=O)c1[nH]cnc1C(=O)N[C@@H](Cc1ccccc1)C(=O)OC(C)(C)C)C(=O)OC(C)(C)C	0	-1	68*	11	-15
O=C(CN1C(=O)c2ccccc2S1(=O)=O)c1ccc2c(c1)OCCCO2	-13	-2	104*	89*	91*
C[C@H](CO)N1C[C@H](C)[C@H](CN(C)S(=O)(=O)c2ccc(F)cc2)Oc2ccc(NC(=O)Nc3cccc4ccccc34)cc2CC1=O	.	2	-7	-4	83*[16.7 µM]
COC(=O)[C@]12C[C@H](CC(=O)N3CCN(C(=O)C4CC4)CC3)C(=O)N(CCC3=CCCCC3)C1=C[C@H](C(C)(C)C)O[C@@H]2C	.	1	16	9	57*
CCOC(=O)c1c(C)[nH]c(C2=NNC(=Nc3ccccc3)SC2)c1C	-1	.	-7	-15	-47
COc1cc(C2CC(c3cccs3)=NN2C(=O)CCl)ccc1OC(F)F (stereo not drawn)	-10	-2	-32	61*	19
O=C(Nc1ccc(Cl)c(Cl)c1)N[C@H]1CC[C@H](CCn2cc(C3CCCCC3)nn2)O[C@@H]1CO	.	2	-12	13	63*[16.7 µM]
C[C@@H]1CN([C@@H](C)CO)C(=O)c2cccc(NC(=O)c3ccncc3)c2O[C@@H]1CN(C)S(=O)(=O)c1cccs1	.	1	98*	3	3[16.7 µM]
Cc1cc(C)nc(Sc2ccc([N+](=O)[O-])cc2[N+](=O)[O-])n1	3	.	94*	.	-1
CC(=O)C1=C(C)N(Cc2ccc(Br)cc2)C(=S)NC1c1cccc(Br)c1 (stereo not drawn)	.	-2	16	1	?
COc1cc(-c2c(CCO)sc3ccccc23)cc(OC)c1OC	.	2	17	56*	-65
CSc1ccc(COC(=O)c2cc([N+](=O)[O-])ccc2N2CCOCC2)cc1	-4	5	96*	55*	.
Cc1cc(NC(=O)CCNS(=O)(=O)c2cc(Br)cnc2N)ccc1Br	3	.	.	.	59*
CCCN(C)C[C@@H]1Oc2cc(C#Cc3cccnc3)ccc2S(=O)(=O)N([C@@H](C)CO)C[C@@H]1C	.	1	.	9	21[16.7 µM]
C[C@@H]1CCCCO[C@H](CN(C)Cc2ccc(Cl)c(Cl)c2)[C@@H](C)CN([C@@H](C)CO)C(=O)c2cc(NC(=O)NC3CCCCC3)ccc2O1	.	6	70*	-1	.
CCCNC(=O)C[C@@H]1CC[C@H]2[C@@H](COc3ccc(NC(=O)Nc4ccccc4)cc3C(=O)N2C)O1	.	0	8	6	8[16.7 µM]
O=C(Nc1ccccc1F)N1CCCCN2[C@H](CO)[C@@H](c3ccc(C#Cc4ccccc4)cc3)[C@H]2C1	.	-4	66*	.	.
O=C(C[C@H]1C[C@H]2c3cc(NC(=O)C4CCC4)ccc3O[C@H]2[C@@H](CO)O1)NCC(F)(F)F	.	-1	-3	1	57*[16.7 µM]
Cc1noc(C)c1S(=O)(=O)N(C)C[C@@H]1Oc2ccc(NC(=O)CCCCCC(=O)Nc3ccccc3N)cc2CC(=O)N([C@H](C)CO)C[C@H]1C	.	1	-18	-9	.
O=C(Nc1nc(-c2cccs2)cs1)c1ccc(S(=O)(=O)N2CCCC2)cc1	0	.	.	.	?
CCCCCCCCCC(=O)OCC(O)CO (stereo not drawn)	0	8.2*	6	-1	16
CC(C)NC(=O)N(C)C[C@H]1OCCCC[C@@H](C)Oc2ccc(NS(=O)(=O)c3ccc(F)cc3)cc2C(=O)N([C@H](C)CO)C[C@H]1C	.	2	3	-1	-16[16.7 µM]
COc1ccc(-c2cc(=O)oc3c(C)c(OCC(=O)N(C)C)ccc23)cc1	1	-1	3	14	21
Cc1cc(SCCC(=O)O)nc2ccccc12	0	.	.	.	.
SMILES	GAA850 FXN act	F508del corr	PAX8 inh HTS	EWS-Fli block	Env fusion inh
Cc1nc(Nc2nc(CSc3ccc(Cl)cc3)cc(=O)[nH]2)nc2ccccc12	-1	.	-7	.	-77
O=C1CN(C(=O)c2ccc(Br)o2)C(c2ccccc2)c2cc(Cl)ccc2N1 (stereo not drawn)	-1	-3	33	16	58*
C[C@@H]1CN([C@@H](C)CO)C(=O)c2cc(NC(=O)Nc3ccc(C(F)(F)F)cc3)ccc2O[C@@H]1CN(C)Cc1ccc(C(F)(F)F)cc1	.	0	-1	7	17[16.7 µM]
O=C(CCl)N(Cc1ccccc1)c1ccccc1	-12	-1	108*	73*	26
Cc1cc(C)c(CN2CCN(C(=O)Cn3cnc4c(NCc5ccccc5)ncnc43)CC2)c(C)c1	-6	1	23	21	87*
O=C(N/N=C\c1c(O)ccc2ccccc12)c1ccc(O)cc1	-2	-7	?	-13	14
O=S1(=O)c2ccc(Br)cc2N2CCC[C@@H]2CN1Cc1ccc(Cl)cc1	-1	0	9	-11	23
O=C(Nc1cccc(F)c1)N[C@@H]1CC[C@@H](CCNS(=O)(=O)c2cccc(Cl)c2)O[C@@H]1CO	.	-2	107*	-1	4[16.7 µM]
C[C@@H]1CCCCO[C@H](CN(C)C(=O)Nc2ccc(C(F)(F)F)cc2)[C@H](C)CN([C@@H](C)CO)C(=O)c2cc(NC(=O)c3ccccc3)ccc2O1	.	-3	16	-6	73*[16.7 µM]
CS(=O)(=O)Nc1ccc2c(c1)[C@H]1C[C@H](CC(=O)NCc3ccc(-c4ccccc4)cc3)O[C@H](CO)[C@H]1O2	.	-1	24	8	78*[16.7 µM]
CCOc1ccc(-c2nnc(SCC(=O)Nc3cc(C)on3)o2)cc1	-5	-2	-62	65*	26
COc1ccccc1N1CCN(C(CNS(=O)(=O)c2cccs2)c2cccnc2)CC1 (stereo not drawn)	-1	8.1*	3	4	-71
COc1ccc2c3c(n(C)c2c1)[C@H](CO)N(C(C)=O)CC31CN(S(=O)(=O)c2ccccc2)C1	.	1	.	-5	.
COc1ccc2c3c(n(C)c2c1)[C@H](CO)N(C(=O)Nc1ccc(F)cc1)CC31CCN(S(=O)(=O)c2cccc(C)c2)CC1	.	5	89*	-6	.
CCc1nc2c(c(=O)[nH]1)C1(CCCC1)Cc1ccccc1-2	3	.	.	.	-12
COc1cccc(S(=O)(=O)Nc2ccc3c(c2)OC[C@@H](C)N(Cc2ccccc2F)C[C@@H](C)[C@H](OC)CN(C)C3=O)c1	.	1	31	8	-1[16.7 µM]
CC1(C)C2CCC1(C)C(OCC[N+](C)(C)CC(=O)OC1CCCCC1)C2 (stereo not drawn)	4	0	51	15	74*
CS(=O)(=O)N(CC(=O)O)c1ccc(C23CC4CC(CC(C4)C2)C3)cc1	3	1	28	4	7
O=C(Nc1ccc2c(c1)[C@H]1C[C@H](CC(=O)N3CCc4ccccc4C3)O[C@H](CO)[C@H]1O2)NC1CCCC1	.	0	24	2	8[16.7 µM]
